# Experimental data reported in publication PMC7862700, “An all-to-all approach to the identification of sequence-specific readers for epigenetic DNA modifications on cytosine”.
# Experiments:
# Assay in all cases: DAPPL (digital affinity profiling via proximity ligation, sequencing); 10 mM Tris-HCl pH 7.5, 50 mM NaCl, 1 mM DTT, 4% glycerol, room temperature, 30 min; GST-TFs on glutathione beads, 16-mer random dsDNA library, 0.1% formaldehyde crosslink after washing; high values mean tight binding
# [1] = molecular target: T1, FLI1 (Homo sapiens, UniProt Q01543 1-452); settings: protein: recombinant; tags: N-terminal GST; dsDNA, one strand shown
# T1 sequence: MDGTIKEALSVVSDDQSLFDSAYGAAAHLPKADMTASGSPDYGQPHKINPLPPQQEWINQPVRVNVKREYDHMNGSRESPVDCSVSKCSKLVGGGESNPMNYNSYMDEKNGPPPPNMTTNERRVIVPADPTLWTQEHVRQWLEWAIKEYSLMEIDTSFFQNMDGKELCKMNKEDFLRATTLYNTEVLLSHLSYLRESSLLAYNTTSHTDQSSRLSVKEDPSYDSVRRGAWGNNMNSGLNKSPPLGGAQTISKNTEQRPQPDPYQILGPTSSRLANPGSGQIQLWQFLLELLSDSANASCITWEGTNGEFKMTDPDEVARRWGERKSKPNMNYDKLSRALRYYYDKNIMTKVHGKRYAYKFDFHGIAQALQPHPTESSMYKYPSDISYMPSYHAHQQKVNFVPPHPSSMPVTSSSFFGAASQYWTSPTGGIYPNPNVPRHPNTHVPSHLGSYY
# Method in brief: (§1)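 After expression in yeast as GST fusions, human transcription factors were bound to glutathione beads, DNA-barcoded and mixed with a tag-only sample. The pools were incubated with 200 nmole of a 16-mer random double-stranded DNA library in Tris/NaCl/DTT/glycerol buffer (30 min, room temperature), washed and crosslinked with 0.1% formaldehyde. Proximity ligation with BsaI/T4 ligase ran for 1 h at 37 °C, before PCR amplification and sequencing on an Illumina NextSeq500. Binding signal is a hexamer's read frequency for a factor divided by its frequency for the tag-only sample.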
# [2] = molecular target: T2, ELK1 (Homo sapiens, UniProt P19419 1-428); settings: protein: recombinant; tags: N-terminal GST; dsDNA, one strand shown
# T2 sequence: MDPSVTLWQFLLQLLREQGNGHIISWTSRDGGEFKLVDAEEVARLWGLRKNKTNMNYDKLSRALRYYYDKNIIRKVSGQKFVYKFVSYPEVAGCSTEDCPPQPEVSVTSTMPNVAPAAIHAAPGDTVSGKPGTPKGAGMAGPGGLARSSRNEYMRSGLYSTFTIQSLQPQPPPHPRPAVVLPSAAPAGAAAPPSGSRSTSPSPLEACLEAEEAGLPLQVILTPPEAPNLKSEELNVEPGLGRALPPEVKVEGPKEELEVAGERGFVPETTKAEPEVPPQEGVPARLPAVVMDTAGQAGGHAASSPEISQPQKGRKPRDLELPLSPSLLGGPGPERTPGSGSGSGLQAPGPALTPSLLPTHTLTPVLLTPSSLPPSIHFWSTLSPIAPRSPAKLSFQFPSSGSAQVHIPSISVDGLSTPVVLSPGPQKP
# Method in brief: as §1
# [3] = molecular target: T3, GABPA (Homo sapiens, UniProt Q06546 1-454); settings: protein: recombinant; tags: N-terminal GST; dsDNA, one strand shown
# T3 sequence: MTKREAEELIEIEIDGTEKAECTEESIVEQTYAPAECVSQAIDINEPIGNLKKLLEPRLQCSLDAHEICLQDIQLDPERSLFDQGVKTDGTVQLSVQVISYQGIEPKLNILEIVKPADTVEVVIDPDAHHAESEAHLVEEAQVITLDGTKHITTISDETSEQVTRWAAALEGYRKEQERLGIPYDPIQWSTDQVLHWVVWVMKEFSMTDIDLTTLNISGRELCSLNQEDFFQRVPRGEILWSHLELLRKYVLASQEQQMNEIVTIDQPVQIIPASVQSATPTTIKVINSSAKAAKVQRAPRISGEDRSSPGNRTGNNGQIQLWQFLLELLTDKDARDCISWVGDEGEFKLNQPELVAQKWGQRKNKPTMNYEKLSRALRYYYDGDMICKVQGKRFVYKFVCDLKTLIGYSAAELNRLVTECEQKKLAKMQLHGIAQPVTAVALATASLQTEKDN
# Method in brief: as §1
# [4] = molecular target: T4, ERG (Homo sapiens, UniProt P11308 1-479); settings: protein: recombinant; tags: N-terminal GST; dsDNA, one strand shown
# T4 sequence: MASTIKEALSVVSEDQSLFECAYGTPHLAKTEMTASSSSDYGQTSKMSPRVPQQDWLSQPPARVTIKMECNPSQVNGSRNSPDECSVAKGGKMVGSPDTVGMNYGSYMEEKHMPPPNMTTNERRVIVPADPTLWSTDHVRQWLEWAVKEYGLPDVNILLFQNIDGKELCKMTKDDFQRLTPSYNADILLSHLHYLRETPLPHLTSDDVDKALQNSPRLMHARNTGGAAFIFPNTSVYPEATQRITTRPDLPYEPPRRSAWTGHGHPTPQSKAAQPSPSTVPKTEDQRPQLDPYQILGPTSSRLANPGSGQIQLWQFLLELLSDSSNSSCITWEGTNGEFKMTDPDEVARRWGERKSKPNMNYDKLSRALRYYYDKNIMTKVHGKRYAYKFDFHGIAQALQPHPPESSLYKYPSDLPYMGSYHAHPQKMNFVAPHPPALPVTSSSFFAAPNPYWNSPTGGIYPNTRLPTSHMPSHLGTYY
# Method in brief: as §1
# [5] = molecular target: ELF1 (Homo sapiens, UniProt P32519 1-619); settings: protein: recombinant; tags: N-terminal GST; dsDNA, one strand shown
# Chain of ELF1 (P32519 whole entry): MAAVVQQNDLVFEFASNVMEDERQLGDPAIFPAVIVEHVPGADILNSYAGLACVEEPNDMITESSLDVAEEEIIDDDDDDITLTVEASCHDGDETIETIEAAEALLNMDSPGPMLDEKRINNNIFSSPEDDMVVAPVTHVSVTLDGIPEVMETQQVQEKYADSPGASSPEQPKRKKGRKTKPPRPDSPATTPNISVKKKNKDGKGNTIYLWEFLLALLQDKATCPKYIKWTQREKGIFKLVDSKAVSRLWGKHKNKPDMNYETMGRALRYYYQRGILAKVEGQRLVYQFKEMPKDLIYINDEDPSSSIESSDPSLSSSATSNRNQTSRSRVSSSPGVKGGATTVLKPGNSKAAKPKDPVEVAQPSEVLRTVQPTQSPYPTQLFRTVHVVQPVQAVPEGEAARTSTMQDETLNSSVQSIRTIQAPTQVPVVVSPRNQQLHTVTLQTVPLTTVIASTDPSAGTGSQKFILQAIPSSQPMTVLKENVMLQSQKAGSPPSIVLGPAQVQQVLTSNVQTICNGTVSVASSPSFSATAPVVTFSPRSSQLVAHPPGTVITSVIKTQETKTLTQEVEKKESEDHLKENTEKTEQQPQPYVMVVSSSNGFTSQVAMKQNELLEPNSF
# Method in brief: as §1
# [6] = molecular target: T5, EHF (Homo sapiens, UniProt Q9NZC4 1-300); settings: protein: recombinant; tags: N-terminal GST; dsDNA, one strand shown
# T5 sequence: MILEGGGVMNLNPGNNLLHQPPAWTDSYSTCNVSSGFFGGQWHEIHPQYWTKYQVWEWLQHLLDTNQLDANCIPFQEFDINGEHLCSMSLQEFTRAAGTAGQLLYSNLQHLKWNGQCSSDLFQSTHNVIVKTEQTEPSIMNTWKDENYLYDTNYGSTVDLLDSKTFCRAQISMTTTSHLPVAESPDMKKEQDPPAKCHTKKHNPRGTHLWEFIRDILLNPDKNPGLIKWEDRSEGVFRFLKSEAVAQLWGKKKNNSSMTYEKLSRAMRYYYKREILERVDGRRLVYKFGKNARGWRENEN
# Method in brief: as §1
# [7] = molecular target: SPI1 (Homo sapiens, UniProt P17947 1-270); settings: protein: recombinant; tags: N-terminal GST; dsDNA, one strand shown
# Method in brief: as §1
# [8] = molecular target: SPIB (Homo sapiens, UniProt Q01892 1-262); settings: protein: recombinant; tags: N-terminal GST; dsDNA, one strand shown
# Chain of SPIB (Q01892 whole entry): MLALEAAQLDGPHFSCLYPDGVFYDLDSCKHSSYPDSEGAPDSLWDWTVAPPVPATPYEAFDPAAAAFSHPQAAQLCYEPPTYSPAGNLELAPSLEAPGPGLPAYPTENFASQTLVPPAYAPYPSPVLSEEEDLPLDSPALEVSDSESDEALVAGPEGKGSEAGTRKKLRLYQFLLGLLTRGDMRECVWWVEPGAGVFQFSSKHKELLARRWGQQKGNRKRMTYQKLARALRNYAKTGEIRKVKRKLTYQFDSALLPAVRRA
# Method in brief: as §1
# [9] = molecular target: T6, ELK3 (Homo sapiens, UniProt P41970 1-407); settings: protein: recombinant; tags: N-terminal GST; dsDNA, one strand shown
# T6 sequence: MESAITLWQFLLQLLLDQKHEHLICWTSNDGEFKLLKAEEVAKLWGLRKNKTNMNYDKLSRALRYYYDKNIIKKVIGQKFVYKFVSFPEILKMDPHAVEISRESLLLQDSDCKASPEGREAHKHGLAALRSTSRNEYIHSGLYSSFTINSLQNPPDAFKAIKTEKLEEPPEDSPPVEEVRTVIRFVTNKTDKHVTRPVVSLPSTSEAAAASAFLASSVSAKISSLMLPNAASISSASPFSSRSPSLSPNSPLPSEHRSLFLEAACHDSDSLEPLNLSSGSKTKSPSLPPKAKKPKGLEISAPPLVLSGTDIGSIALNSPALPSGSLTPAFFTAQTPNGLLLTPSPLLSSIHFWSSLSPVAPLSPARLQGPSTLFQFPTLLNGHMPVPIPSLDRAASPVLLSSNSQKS
# Method in brief: as §1
# [10] = molecular target: T7, FEV (Homo sapiens, UniProt Q99581 1-238); settings: protein: recombinant; tags: N-terminal GST; dsDNA, one strand shown
# T7 sequence: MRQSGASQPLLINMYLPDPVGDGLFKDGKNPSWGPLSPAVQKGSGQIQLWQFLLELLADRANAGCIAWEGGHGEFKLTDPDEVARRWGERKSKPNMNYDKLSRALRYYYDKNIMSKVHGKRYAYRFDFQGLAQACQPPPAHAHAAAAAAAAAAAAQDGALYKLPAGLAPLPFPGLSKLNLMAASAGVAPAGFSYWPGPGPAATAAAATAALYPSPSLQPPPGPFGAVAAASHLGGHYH
# Method in brief: as §1
# [11] = molecular target: ETV5 (Homo sapiens, UniProt P41161 1-510); settings: protein: recombinant; tags: N-terminal GST; dsDNA, one strand shown
# Chain of ETV5 (P41161 whole entry): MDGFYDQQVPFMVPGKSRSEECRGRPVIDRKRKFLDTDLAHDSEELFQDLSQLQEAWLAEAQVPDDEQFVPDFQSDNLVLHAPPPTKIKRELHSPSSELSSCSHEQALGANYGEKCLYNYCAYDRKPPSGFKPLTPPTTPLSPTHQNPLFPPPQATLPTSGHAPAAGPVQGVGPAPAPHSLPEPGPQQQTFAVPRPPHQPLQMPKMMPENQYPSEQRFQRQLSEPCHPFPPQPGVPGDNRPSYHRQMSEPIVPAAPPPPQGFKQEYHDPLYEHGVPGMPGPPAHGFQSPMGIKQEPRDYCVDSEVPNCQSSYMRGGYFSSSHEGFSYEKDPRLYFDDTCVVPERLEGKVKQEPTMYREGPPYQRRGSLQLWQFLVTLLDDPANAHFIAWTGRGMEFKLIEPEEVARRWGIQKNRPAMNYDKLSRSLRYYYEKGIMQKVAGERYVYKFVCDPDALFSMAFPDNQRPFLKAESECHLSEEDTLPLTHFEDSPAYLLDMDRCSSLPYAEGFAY
# Method in brief: as §1
# [12] = molecular target: HSF1 (Homo sapiens, UniProt Q00613 1-529); settings: protein: recombinant; tags: N-terminal GST; chain copies: 3; dsDNA, one strand shown
# Chain of HSF1 (Q00613 whole entry): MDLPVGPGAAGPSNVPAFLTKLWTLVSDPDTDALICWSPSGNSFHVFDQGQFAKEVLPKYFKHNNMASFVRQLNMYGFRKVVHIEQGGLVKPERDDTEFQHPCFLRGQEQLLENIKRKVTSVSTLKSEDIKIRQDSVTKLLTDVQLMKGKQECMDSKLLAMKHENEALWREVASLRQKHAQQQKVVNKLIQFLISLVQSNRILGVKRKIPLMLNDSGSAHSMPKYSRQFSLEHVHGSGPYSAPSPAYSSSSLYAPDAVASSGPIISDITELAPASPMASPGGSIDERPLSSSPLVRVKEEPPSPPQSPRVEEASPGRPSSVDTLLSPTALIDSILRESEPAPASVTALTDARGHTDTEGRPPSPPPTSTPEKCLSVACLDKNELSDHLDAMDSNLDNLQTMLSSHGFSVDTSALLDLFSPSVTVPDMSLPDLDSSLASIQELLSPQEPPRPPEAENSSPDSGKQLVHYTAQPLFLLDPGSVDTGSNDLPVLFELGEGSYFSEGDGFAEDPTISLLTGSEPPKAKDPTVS
# Method in brief: as §1
# [13] = molecular target: T8, SPIC (Homo sapiens, UniProt Q8N5J4 1-248); settings: protein: recombinant; tags: N-terminal GST; dsDNA, one strand shown
# T8 sequence: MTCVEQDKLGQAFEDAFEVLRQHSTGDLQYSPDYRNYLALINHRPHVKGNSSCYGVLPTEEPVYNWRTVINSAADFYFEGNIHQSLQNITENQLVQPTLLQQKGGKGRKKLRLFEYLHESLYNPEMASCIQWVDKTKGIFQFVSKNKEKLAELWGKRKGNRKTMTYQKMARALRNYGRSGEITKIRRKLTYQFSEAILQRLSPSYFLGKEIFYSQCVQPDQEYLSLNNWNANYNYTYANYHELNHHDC
# Method in brief: as §1
# [14] = molecular target: ELF4 (Homo sapiens, UniProt Q99607 1-663); settings: protein: recombinant; tags: N-terminal GST; dsDNA, one strand shown
# Chain of ELF4 (Q99607 whole entry): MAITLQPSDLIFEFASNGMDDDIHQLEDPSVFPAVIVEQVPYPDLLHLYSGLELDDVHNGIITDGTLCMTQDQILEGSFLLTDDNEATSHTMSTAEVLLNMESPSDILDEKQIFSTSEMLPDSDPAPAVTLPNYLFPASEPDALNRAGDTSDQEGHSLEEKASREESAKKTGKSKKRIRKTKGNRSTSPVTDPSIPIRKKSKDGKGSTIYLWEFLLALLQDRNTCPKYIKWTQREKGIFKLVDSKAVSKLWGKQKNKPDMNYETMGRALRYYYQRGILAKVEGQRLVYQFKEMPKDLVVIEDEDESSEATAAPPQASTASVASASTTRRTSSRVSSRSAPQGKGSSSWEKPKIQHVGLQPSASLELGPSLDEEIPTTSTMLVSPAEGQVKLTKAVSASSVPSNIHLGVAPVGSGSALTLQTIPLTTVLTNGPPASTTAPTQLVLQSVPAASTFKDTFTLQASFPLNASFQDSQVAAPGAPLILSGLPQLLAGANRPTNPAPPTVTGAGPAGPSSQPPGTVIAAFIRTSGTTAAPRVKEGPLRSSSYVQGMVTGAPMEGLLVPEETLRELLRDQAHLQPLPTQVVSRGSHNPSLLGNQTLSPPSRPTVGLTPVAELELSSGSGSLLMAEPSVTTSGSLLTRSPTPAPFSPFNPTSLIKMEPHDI
# Method in brief: as §1
# [15] = molecular target: T9, ELK4 (Homo sapiens, UniProt P28324-2 1-405); settings: protein: recombinant; tags: N-terminal GST; dsDNA, one strand shown
# T9 sequence: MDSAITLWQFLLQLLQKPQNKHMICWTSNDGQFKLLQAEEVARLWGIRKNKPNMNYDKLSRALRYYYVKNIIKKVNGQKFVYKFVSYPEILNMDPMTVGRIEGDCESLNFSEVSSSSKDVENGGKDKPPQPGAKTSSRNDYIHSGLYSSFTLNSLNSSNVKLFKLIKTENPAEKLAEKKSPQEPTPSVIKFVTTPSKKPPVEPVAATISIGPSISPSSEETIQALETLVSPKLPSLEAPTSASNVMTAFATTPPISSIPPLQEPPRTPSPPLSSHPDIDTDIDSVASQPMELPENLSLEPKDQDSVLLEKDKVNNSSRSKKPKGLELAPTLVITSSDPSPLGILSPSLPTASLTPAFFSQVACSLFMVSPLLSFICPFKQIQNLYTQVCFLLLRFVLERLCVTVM
# Method in brief: as §1
# [16] = molecular target: T10, ETV2 (Homo sapiens, UniProt O00321 1-342); settings: protein: recombinant; tags: N-terminal GST; dsDNA, one strand shown
# T10 sequence: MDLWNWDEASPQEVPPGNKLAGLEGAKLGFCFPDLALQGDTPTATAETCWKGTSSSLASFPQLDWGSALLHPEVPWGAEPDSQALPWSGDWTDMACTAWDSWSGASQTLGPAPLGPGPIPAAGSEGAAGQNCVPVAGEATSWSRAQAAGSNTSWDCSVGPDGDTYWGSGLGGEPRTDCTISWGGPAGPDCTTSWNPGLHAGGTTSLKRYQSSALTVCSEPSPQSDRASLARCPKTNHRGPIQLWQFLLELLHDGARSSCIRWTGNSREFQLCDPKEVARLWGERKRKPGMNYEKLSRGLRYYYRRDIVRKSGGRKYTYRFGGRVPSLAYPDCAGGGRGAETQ
# Method in brief: as §1
# [17] = molecular target: T11, ELF3 (Homo sapiens, UniProt P78545 1-371); settings: protein: recombinant; tags: N-terminal GST; dsDNA, one strand shown
# T11 sequence: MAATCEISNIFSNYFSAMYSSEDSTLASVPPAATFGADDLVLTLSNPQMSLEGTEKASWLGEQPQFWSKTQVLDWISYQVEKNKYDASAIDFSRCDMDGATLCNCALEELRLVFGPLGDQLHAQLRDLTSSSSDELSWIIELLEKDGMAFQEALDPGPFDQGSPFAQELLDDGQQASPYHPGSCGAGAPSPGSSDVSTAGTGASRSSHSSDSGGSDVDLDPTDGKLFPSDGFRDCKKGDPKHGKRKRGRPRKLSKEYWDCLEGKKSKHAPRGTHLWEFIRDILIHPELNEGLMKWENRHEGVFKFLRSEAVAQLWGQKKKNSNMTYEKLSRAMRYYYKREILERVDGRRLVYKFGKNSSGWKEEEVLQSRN
# Method in brief: as §1
# [18] = molecular target: CRX (Homo sapiens, UniProt O43186 1-299); settings: protein: recombinant; tags: N-terminal GST; dsDNA, one strand shown
# Chain of CRX (O43186 whole entry): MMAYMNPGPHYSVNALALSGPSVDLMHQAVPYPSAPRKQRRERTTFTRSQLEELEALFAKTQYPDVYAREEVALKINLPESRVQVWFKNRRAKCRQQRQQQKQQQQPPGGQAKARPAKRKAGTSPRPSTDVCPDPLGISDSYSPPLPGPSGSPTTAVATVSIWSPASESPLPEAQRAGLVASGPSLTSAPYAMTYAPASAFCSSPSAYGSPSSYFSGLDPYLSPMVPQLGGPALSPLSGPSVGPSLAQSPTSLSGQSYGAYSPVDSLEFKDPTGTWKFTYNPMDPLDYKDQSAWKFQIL
# Method in brief: as §1
# [19] = molecular target: ETV1 (Homo sapiens, UniProt P50549 1-477); settings: protein: recombinant; tags: N-terminal GST; dsDNA, one strand shown
# Chain of ETV1 (P50549 whole entry): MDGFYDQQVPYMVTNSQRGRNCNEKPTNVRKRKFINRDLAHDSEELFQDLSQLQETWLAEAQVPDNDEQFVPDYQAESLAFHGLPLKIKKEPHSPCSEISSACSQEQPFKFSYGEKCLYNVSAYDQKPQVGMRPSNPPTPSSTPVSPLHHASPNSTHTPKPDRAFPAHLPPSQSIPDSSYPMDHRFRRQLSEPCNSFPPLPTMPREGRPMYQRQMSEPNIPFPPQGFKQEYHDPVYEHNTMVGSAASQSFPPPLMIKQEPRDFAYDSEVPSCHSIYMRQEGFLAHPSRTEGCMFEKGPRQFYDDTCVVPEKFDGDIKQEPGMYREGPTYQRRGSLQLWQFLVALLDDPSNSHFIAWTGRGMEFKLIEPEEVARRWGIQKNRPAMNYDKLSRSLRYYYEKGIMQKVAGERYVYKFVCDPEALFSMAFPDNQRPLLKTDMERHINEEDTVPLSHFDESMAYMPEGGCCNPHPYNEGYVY
# Method in brief: as §1
sequence,measurement,setting,value
CCTAAG,binding signal,[1],"1.09 fold enrichment (6-mer frequency, TF over GST control)"
same,binding signal,[2],"1.14 fold enrichment (6-mer frequency, TF over GST control)"
same,binding signal,[3],"1.12 fold enrichment (6-mer frequency, TF over GST control)"
same,binding signal,[4],"1.16 fold enrichment (6-mer frequency, TF over GST control)"
same,binding signal,[5],"1.19 fold enrichment (6-mer frequency, TF over GST control)"
same,binding signal,[6],"1.18 fold enrichment (6-mer frequency, TF over GST control)"
same,binding signal,[7],"1.06 fold enrichment (6-mer frequency, TF over GST control)"
same,binding signal,[8],"1.21 fold enrichment (6-mer frequency, TF over GST control)"
same,binding signal,[9],"1.17 fold enrichment (6-mer frequency, TF over GST control)"
same,binding signal,[10],"1.14 fold enrichment (6-mer frequency, TF over GST control)"
same,binding signal,[11],"1.2 fold enrichment (6-mer frequency, TF over GST control)"
same,binding signal,[12],"1.35 fold enrichment (6-mer frequency, TF over GST control)"
same,binding signal,[13],"1.14 fold enrichment (6-mer frequency, TF over GST control)"
same,binding signal,[14],"1.26 fold enrichment (6-mer frequency, TF over GST control)"
same,binding signal,[15],"1.27 fold enrichment (6-mer frequency, TF over GST control)"
same,binding signal,[16],"1.08 fold enrichment (6-mer frequency, TF over GST control)"
same,binding signal,[17],"1.09 fold enrichment (6-mer frequency, TF over GST control)"
same,binding signal,[18],"1.85 fold enrichment (6-mer frequency, TF over GST control)"
same,binding signal,[19],"1.09 fold enrichment (6-mer frequency, TF over GST control)"
